29 compounds from PubChem BioAssay (NCATS) can be followed below.

Assay [1] can be described thus: qHTS assay for small molecule activators of the p53 signaling pathway (AID 651743; active means well fitted activation curve with a large enough effect in the signal ratio, not every such curve was filed as active; the % refers to the signal ratio; further: potency means the concentration at half of the fitted maximal effect; on activation: % of control where 0% means no effect). As to conditions: HCT-116 p53RE-bla, beta-lactamase FRET ratio, 16 h; activation: stronger effect = higher value. The method, boiled down: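 Cell-based beta-lactamase reporter (p53 response elements, HCT-116 background). After a 5-hour preincubation, cells received compound for 16 hours at 37 C; substrate development ran 2 hours at room temperature.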
Background: qHTS replaces the single test concentration by a dilution series.

Assay [2] is described as follows: qHTS Assay for Identification of Small Molecule Agonists for NFkB Signaling Pathway. (AID 624478; active means well fitted curve in the direction sought with a large enough effect; an effect the other way counts as inactive or inconclusive; further: 0% is about no effect). A digest of the protocol:
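NFkB-bla ME-180 cells carry a beta-lactamase reporter. They received compound plus TNF alpha at 10 pM final (its EC50) for 5 h at 37 C. Reporter activity was read as 460/530 nm emission ratio after 2 h LiveBLAzer substrate loading.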

Assay [3] is described as follows: qHTS Assay for Identification of Small Molecule Antagonists for NFkB Signaling Pathway. (AID 624479).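 Further: pathway stimulated with TNF alpha; on the % scale 0 is the no-effect control and ±100 the full control effect.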
The nature of assay [4]: Cell Proliferation Assay against the TMD8 Cell Line (AID 651645; active means well fitted curve in the direction sought with a large enough effect; an effect the other way counts as inactive or inconclusive;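 further: cells exposed to compound for 48 h before reading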). The note with it: TMD8 DLBCL cell line proliferation/viability; at 46.1 µM (top of the series). The method, boiled down: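 Luminescent ATP read-out (CellTiter-Glo, 15 min RT) after 48 h compound exposure of log-growing TMD8 cells at 37C; percent activity scaled between DMSO as 100% and 9.2 uM bortezomib final as 0%.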

A short description of assay [5]: Cell Proliferation Assay against the HBL1 Cell Line (AID 651646; active means well fitted curve in the direction sought with a large enough effect; an effect the other way counts as inactive or inconclusive;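 further: cells exposed to compound for 48 h before reading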). The note with it: HBL1 DLBCL cells; at 46.1 µM (top of the series). The method, boiled down:
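500 log-phase HBL1 cells per well in phenol red-free RPMI with 5% FBS were treated with compounds for 48 h at 37 °C, 5% CO2. Viability was read by CellTiter-Glo luminescence, normalized to DMSO (100%) and 9.2 uM bortezomib final (0%).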

The nature of assay [6]: Cell Proliferation Assay against the TMD8 Cell Line (Caspase readout at 16 hrs) (AID 651712; active means well fitted curve in the direction sought with a large enough effect; an effect the other way counts as inactive or inconclusive). A digest of the protocol: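 TMD8 cells (500/well) in phenol-red-free RPMI with glutamine, 5% FBS, were exposed to compounds for 16 h at 37 °C. Caspase 3/7 activation was read by Caspase-Glo luminescence; percent activity normalised to DMSO (0%) and 9.2 uM bortezomib final (100%).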

The nature of assay [7]: Cell Proliferation Assay against the TMD8 Cell Line (Caspase readout at 8 hrs) (AID 651713; active means well fitted curve in the direction sought with a large enough effect; an effect the other way counts as inactive or inconclusive;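 further: 0% = DMSO and 100% = 9.2 µM bortezomib caspase signal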). The method, boiled down: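 TMD8 cells in RPMI plus 5% FBS were treated with compound for 8 h at 37C. Caspase 3/7 activation was read by Caspase-Glo luminescence. Percent activity was scaled from DMSO (0%) to 9.2 uM bortezomib final (100%).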
The nature of assay [8]: qHTS assay for small molecule activators of the nuclear factor-kappa B (NF-kB) signaling pathway (AID 651749; active means well fitted activation curve with a large enough effect in the signal ratio; the % refers to the signal ratio; further: % of control where 0% means no effect). The note with it: NF-kB-bla ME-180 cells, beta-lactamase FRET ratio, 16 h; stronger effect = higher value. The method, boiled down:
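Screening used 2,000 ME-180 reporter cells per well exposed to pinned compound (23 nL) or DMSO; after 16 hr at 37C, beta-lactamase expression under NF-kB control was assessed through FRET.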

A short description of assay [9]: qHTS assay for small molecule disruptors of the mitochondrial membrane potential - 1 hr assay (AID 651754). Further: nearly all actives have a fitted effect of over 35% in size. Further: potency means the concentration at half of the fitted maximal effect. The method, boiled down: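 HepG2 cells, attached overnight, were exposed to compound for 1 hr at 37C, then stained 30 min with a potentiometric dye. Ratio of red aggregate (590nm) to green monomer (535nm) fluorescence reports membrane potential; collapse shifts signal toward green.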

Assay [10] in a line: qHTS assay for small molecule disruptors of the mitochondrial membrane potential - 5 hr assay (AID 651755). Further: nearly all actives have a fitted effect of over 40% in size. Further: potency means the concentration at half of the fitted maximal effect. A digest of the protocol:
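HepG2 cells, attached overnight at 37C, were exposed to compound or DMSO for 5 hr at 37C, 5% CO2. Mito-MPS dye was then added for 30 min, and fluorescence read at 490/535 nm (monomers) and 540/590 nm (aggregates).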

Values joined by “and” are separate entries in the source; they are usually repeats but may differ in a detail not shown here. Equal values may be shown once. Results filed as inconclusive are left out. Active and inactive are the calls of the source. Unless noted, the call rests on the fitted dose curve.

Turning to `C[C@]12CCC(=O)C=C1CC[C@@H]1[C@@H]2CC[C@@]2(C)[C@H]1CC[C@]2(C)O`, the activation in assay [1] is 5.56% (inactive).

`O=P1(N(CCCl)CCCl)NCCCO1` (stereo not drawn): the outcome in assay [2], in assay [3], in assay [6] and in [7] was inactive. In assay [4], the viability (% of control) came to 114%. Moreover, the viability, percent of control in assay [5] is 108%. In addition, the activation in assay [1] was -1.12% (inactive) and -2.77% (inactive); in [8] it was -0.934% (inactive) and -1.34% (inactive).

For `COC(=O)C(c1ccccc1)C1CCCCN1` (stereo not drawn), the activation in assay [1] is -1.5% (inactive) and -3.75% (inactive); in assay [8] it was 0.137% (inactive) and 0.745% (inactive). The Potency result in [9] and in assay [10] was “inactive” each time.

Take `CC(C)(C)c1ccc(O)cc1`: the activation in assay [1] was -2.47% (inactive).

In the case of `CCCC(C)(COC(N)=O)COC(N)=O`, the activation in assay [1] was 1.72% (inactive) and -1.16% (inactive); in [8] it was 0.11% (inactive) and -1.2% (inactive). Besides, the Potency result in assay [9] and in assay [10] was “inactive” each time.

As to `Clc1ccc(C(c2ccc(Cl)cc2)C(Cl)(Cl)Cl)cc1`, the results for the activation in [1] and in assay [8] were 2.65% (inactive) and 2.81% (inactive), respectively. In addition, the Potency result in assay [9] and in [10] was “inactive” in each case.

Turning to `Nc1ccccc1C(=O)O`, the activation in assay [1] is -0.0398% (inactive); in [8], 1.57% (inactive).

Turning to `C[C@]1(O)CC[C@H]2[C@@H]3CCC4=CC(=O)CC[C@]4(C)[C@@]3(F)[C@@H](O)C[C@@]21C`, the figures for the activation in assay [1] and in assay [8] were -1.51% (inactive) and -0.7% (inactive), respectively. For the same compound, the Potency result in assay [9] and in assay [10] was “inactive” each time.

For `C[C@]12CCC(=O)C=C1CC[C@@H]1[C@@H]2CC[C@]2(C)C(=O)CC[C@@H]12`, the activation in [1] was -1.07% (inactive) and 0.979% (inactive). In addition, the Potency entry in assay [9] and in [10] was “inactive” each time.

In the case of `O=C1c2ccccc2C(=O)c2ccccc21`, the activation was 3.87% (inactive) in [1] and -2.5% (inactive) in assay [8].

Turning to `CC(C)c1cccc(C(C)C)c1O`, the activation in assay [1] was 0.635% (inactive); in [8], 1.44% (inactive). For the same compound, the Potency entry in assay [9] and in [10] was “inactive” each time.

For the compound `Nc1ccccc1`, the activation in [1] was 1.3% (inactive).

`Nc1nc(N)nc(NC2CC2)n1`: the figures for the activation in assay [1] and in assay [8] were -0.84% (inactive) and -2.39% (inactive), respectively.

Take `Oc1ccc(Cl)cc1`: the activation was -2.59% (inactive) in [1] and -0.964% (inactive) in assay [8].

Consider `COP(=S)(OC)SCN1C(=O)c2ccccc2C1=O`, for which the activation in assay [1] was 6.79% (inactive); in [8], -2.37% (inactive).

For `O=C1c2ccccc2C(=O)C1C(=O)C(c1ccccc1)c1ccccc1`, the activation in [1] was 23.1% (inactive); in [8], -1.82% (inactive).

On to `COc1cc(OC)c(OC)cc1C=O`, for which the activation is -3.74% (inactive) in [1] and 2% (inactive) in [8]. The Potency entry in assay [9] and in assay [10] was “inactive” each time.

Consider `COP(=S)(OC)Oc1ccc(SC)c(C)c1`, for which the activation was -1.52% (inactive) and -0.273% (inactive) in assay [1]; -0.287% (inactive) and 1.27% (inactive) in assay [8]. The Potency result in assay [10] was “inactive”.

`O=C(O)CCCc1ccc(N(CCCl)CCCl)cc1`: the Potency in assay [1] was 22.4 µM (active) and 35.5 µM (active). Also, the activation in assay [8] is 0.602% (inactive) and -1.35% (inactive).

In the case of `CCOC(=O)CC(SP(=S)(OC)OC)C(=O)OCC` (stereo not drawn), the activation in assay [1] is -1.29% (inactive) and 0.916% (inactive) and -0.523% (inactive); in [8], -3.4% (inactive) and -2.42% (inactive). Besides, the Potency result in assay [9] and in assay [10] was “inactive” throughout.

`CC(C)NC(C)C`: the activation in assay [1] was -4.28% (inactive); in assay [8] it was -1.54% (inactive).

On to `CC1(C)C(C=C(Cl)Cl)C1C(=O)OC(C#N)c1cccc(Oc2ccccc2)c1` (stereo not drawn), for which the values for the activation in [1] and in [8] were -1.45% (inactive) and 1.83% (inactive), respectively.

With `CCC(C)(C)c1ccc(O)cc1`, the activation in assay [1] is 0.115% (inactive) and -4.79% (inactive); in assay [8], -2.14% (inactive) and 1.1% (inactive).

`NCCc1ccc(O)cc1`: the activation was -2.23% (inactive) in assay [1] and -0.88% (inactive) in [8]. For the same compound, the Potency result in [10] is “inactive”.

For the compound `COP(=S)(OC)Oc1cc(Cl)c(Cl)cc1Cl`, the activation in assay [1] was -3.16% (inactive); in assay [8], -1.3% (inactive).

`[N-]=[N+]=CC(=O)OC[C@H](N)C(=O)O`: the activation in assay [1] was -0.27% (inactive); in assay [8], -0.449% (inactive).

As for `CCOP(=S)(OCC)Oc1ccc2c(C)c(Cl)c(=O)oc2c1`, the activation in assay [1] was -4.7% (inactive).

As for `Nc1ccc([As](=O)(O)O)cc1`, the activation in assay [1] is -0.538% (inactive); in [8] it was -0.596% (inactive).

With `CN1C[C@H](C(=O)N[C@]2(C)O[C@@]3(O)[C@@H]4CCCN4C(=O)[C@H](Cc4ccccc4)N3C2=O)C=C2c3cccc4[nH]cc(c34)C[C@H]21`, the activation in assay [1] is -2.39% (inactive) and -2.48% (inactive). The Potency in assay [9] and in assay [10] was 11.9 µM (active) in each case.
